# FMDV Renilla: antivirals against foot and mouth disease virus replicon; FMDV replicon cells, Renilla luciferase signal; Potency, µM (series often up to 57.5 µM), for inactives: top-dose activity change, negative = inhibition, usual class: inhibitors; actives 0.32% (n = 120,000); also: nearly all actives have a fitted effect of over 55% in size
# FMDV antiviral: shows antiviral activity against foot and mouth disease virus; FMDV antiviral cell assay, firefly luciferase signal; Potency, µM (top dose mostly 57.5 µM), for inactives: at the highest dose activity change, negative = inhibition, hits mostly inhibitors; actives 0.23% (n = 120,000); AID 1745856; also: nearly all actives have a fitted effect of over 60% in size
# An asterisk follows results filed as active; ? = inconclusive; ! = a repeat was not active; [ ] = another dose, or the depositor's remark. The list is not random: actives were taken first. Their share in the collection is about 0.45%. Calls follow the shape of the full dose curve. % is scaled to controls: 0 for no effect and ±100 for the full control effect; potency is read from the fitted curve at half-maximal effect.
SMILES,FMDV Renilla,FMDV antiviral
Cc1ccc(C(=O)/C=C/c2cccc(C#N)c2)o1,-10%,42%
CCc1c(C)sc2c1CCN(Cc1ccccc1)C2c1ccccc1 (centres undefined),13µM*,?
COC(=O)c1ccc(COc2ccc3c(=O)c(-c4ccccc4OC)c(C)oc3c2)cc1,-35%,1µM*
Cc1cccc(-c2noc(-c3ccc(N4CCCC4)c([N+](=O)[O-])c3)n2)c1,7%,8.9µM*
Cc1cc(/C=C/C(=O)c2ccc(F)cc2)cc(C)c1O,53%,153%
CC(=O)c1ccc(NC(=O)C2(c3ccccc3)CCCC2)cc1,11%,4%
CN(C)c1ccc(CNC(=O)Cn2c(=O)oc3cc(S(=O)(=O)N4CCCCCC4)ccc32)cc1,20µM*,?
C=CCNc1nc2c(c(=O)n(C)c(=O)n2C)n1CC,-8%,-7%
CCOc1ccc(Cn2cnc3c2c(=O)n(C)c(=O)n3C)cc1OCC,11µM*,13µM*
O=C(/C=C/c1ccco1)c1ccccc1,4%,0%
COc1ccc(-n2ccnc(NCCc3ccccc3)c2=O)cc1OC,5%,-2%
Cn1c(=O)c2c(nc(NCCO)n2Cc2ccc(F)cc2)n(C)c1=O,7.9µM*,10µM*
CC1CCN(C(=O)CSc2nc3cc(Cl)ccc3c(=O)n2Cc2ccccc2)CC1,1%,4%
FC(F)(F)c1ccccc1N/N=C1/CCc2ccccc21,-9%,104%
COc1cccc(CNC(=O)Cn2ccc3cc(S(=O)(=O)N4CCCC4)ccc32)c1OC,18%,-16%
COc1ccccc1N1CCN(C(=O)C2CCCN(S(=O)(=O)c3ccc4c(c3)CCCN4C(C)=O)C2)CC1 (centres undefined),25µM*,?
Cc1onc(-c2c(F)cccc2Cl)c1C(=O)Nc1sc(C)c(-c2ccccc2)c1C(N)=O,?,-21%
Cc1c(C)c2ccc(OCC(=O)C(C)(C)C)c(C)c2oc1=O,30%,117%
CCN(CC)c1cc(C)nc(Nc2ccc(NS(=O)(=O)c3cc(C(C)(C)C)ccc3OC)cc2)n1,-87%,?
CN(C)CCNc1c([N+](=O)[O-])cnc2ccc(Br)cc12,-15%,-11%
O=C(C1CCN(S(=O)(=O)c2cccs2)CC1)N1CCN(c2cccc(Cl)c2)CC1,-1%,3%
CNC(=O)NC(=O)COC(=O)c1cc(-c2ccco2)nc2ccccc12,-3%,-4%
Cc1cc(C)cc(C(=O)NCCC23CC4CC(CC(C4)C2)C3)c1,16%,9%
Cc1nc2sccn2c1-c1csc(Nc2cccc(Cl)c2C)n1,35µM*,?
Clc1cccc(N2CCN(c3ncnc4c3nc3n4CCCC3)CC2)c1,?,0%
SMILES,FMDV Renilla,FMDV antiviral
COc1ccc(-n2nnnc2C2CCN(S(=O)(=O)c3cc(OC)ccc3OC)CC2)cc1,25µM*,?
Cc1ccccc1-n1nnnc1SCc1nc(N)c2ccccc2n1,-19%,17%
Cc1ccc(CN(Cc2cc(=O)n3[nH]c(-c4cccc(C)c4)cc3n2)CC(C)C)cc1,25µM*,?
CC(C)c1ccc(NC(=O)c2ccc3c(c2)CCN3S(=O)(=O)c2ccccc2)cc1,17%,-16%
O=c1[nH]nc(-c2ccco2)c2c1Nc1nnnn1C2c1ccc(Br)cc1 (centres undefined),22%,21%
CC1OC(OC2CCC3(C=O)[C@H]4CCC5(C)C(C6=CC(=O)OC6)CCC5(O)[C@@H]4CCC3(O)C2)C(O)C(O)C1O (some centres undefined),-75%,-79%
O=C(CSc1ncnc2ccccc12)c1ccc2c(c1)OCCCO2,14µM*,-31%
Cc1cccc(-c2nnc(SCC(=O)N3CCCCC3)o2)c1,9%,131%
N#Cc1ccc(/C=N/Nc2cccc(Cl)c2)cc1,-6%,57%
Cn1c(=O)c2c(nc(Cl)n2CC(=O)c2ccc(C(C)(C)C)cc2)n(C)c1=O,11µM*,?
CSc1cccc(NC(=O)CNc2ccccc2C(=O)NC2CC2)c1,0%,18%
Cn1c(SCC(=O)Nc2ccccc2C#N)nc2cc(-c3ccccc3)sc2c1=O,-1%,14%
CCOc1ccc(NC(=O)COc2ccc(OC)cc2)c2cccnc12,-12%,8%
Cn1c(SCc2csc(-c3ccc4c(c3)OCO4)n2)nnc1C1CCCCC1,21%,39%
COc1ccc2c(c1)C(C)=CC(C)(C)N2C(=O)Nc1cccc(Cl)c1,10%,65%
O=C(Cc1ccc(-c2csc(Nc3ccc(F)cc3)n2)s1)N1CCOCC1,3%,34%
COc1ccc(CCNC(=O)C(C)n2nc(C)c3c(C)n(-c4ccccc4)nc3c2=O)cc1OC (centres undefined),9%,23%
CCCCc1ccc(NC(=O)COc2cccc3c(=O)n(C)ccc23)cc1,8.9µM*,?
Cc1ccc(Nc2nc(C(=O)N3CCC(C(=O)NCc4ccccc4)CC3)cs2)cc1,11%,48%
CC(C)CCNc1nc2c(c(=O)n(C)c(=O)n2C)n1Cc1ccc(Cl)cc1,-9%,-1%
COC(=O)c1c(C)[nH]c(-c2ccccc2OC)c1C1C(=O)Nc2c(Cl)cccc21 (centres undefined),61%,-3%
CC(=O)Nc1ccc(NC(=O)C(C)OC(=O)c2ccc3c(c2)NC(=O)CS3)cc1 (centres undefined),-10%[1.06 µM],3%
CC(=O)Nc1cccc(NC(=O)COC(=O)c2cc3ccccc3[nH]2)c1,-10%,20%
COc1cc(CN(C(=O)COc2ccc(Br)cc2)c2ccccn2)cc(OC)c1OC,22µM*,-42%
COc1cc(OC)cc(-c2cc3nc(C)c(CCC(=O)NCc4ccccc4)c(C)n3n2)c1,-12%,?
SMILES,FMDV Renilla,FMDV antiviral
C=CCNC(=O)NC(=O)COC(=O)c1c(C)c(CC)nc2ccccc12,25µM*,18µM*
Cc1cccc(Nc2nc(C(=O)N3CCC(C)CC3)cs2)c1,13µM*,25µM*
C[C@@H]1O[C@@H](O[C@H]2C[C@@H](O)[C@]3(CO)[C@H]4[C@H](O)C[C@]5(C)[C@@H](C6=CC(=O)OC6)CC[C@]5(O)[C@@H]4CC[C@]3(O)C2)[C@H](O)[C@H](O)[C@H]1O,-76%,-69%[11.5 µM]
CCCCCCNc1nc2c(c(=O)n(C)c(=O)n2C)n1Cc1cccc(C)c1,-7%,0%
CC(C)C(=O)/C(C#N)=C\c1cccc([N+](=O)[O-])c1,7%,21%
CC(C)NS(=O)(=O)c1ccc(Cl)c(C(=O)NCc2ccc(-c3nc4ccccc4s3)o2)c1,14µM*,?
CC(=O)c1cn(CCOc2ccccc2F)c2ccccc12,8.9µM*,?
COc1cccc(Nc2c(-c3ccc(O)c(OC)c3)nc3ccc(Cl)cn23)c1,63%,0%
COc1ccccc1CC(=O)N1CCN(c2nc(-c3ccc(Cl)cc3)no2)CC1,7.1µM*,?
O=C(CN1C(=O)c2ccccc2S1(=O)=O)c1ccc(F)cc1,13%,11µM*
Cc1ccc(CNS(=O)(=O)c2ccc(-c3cnc(C4CC4)o3)cc2)cc1,18%,-18%
CCCCCS(=O)(=O)c1oc(-c2cccs2)nc1S(=O)(=O)c1ccc(C)cc1,-12%,-10%
O=C(/C=C/c1ccc(-c2ccccc2Cl)o1)c1ccc(F)cc1,-6%,46%
CCC(C)S(=O)(=O)c1oc(-c2cccs2)nc1S(=O)(=O)c1ccccc1 (centres undefined),-5%,32µM*
N#Cc1c(NC(=O)CSc2nccn2Cc2ccccc2)sc2c1CCC2,20%,94%
CCCN(CCC)S(=O)(=O)NCc1ccnc(N2CCN(c3ccc(F)cc3)CC2)c1,-13%,-29%
Cc1ccc(-c2cc(C(=O)O)c3cc(Cl)ccc3n2)s1,38%,142%
CC(=O)c1c(C)[nH]c(C(=O)C(C)OC(=O)c2ccc(F)cc2Cl)c1C (centres undefined),8.9µM*,20µM*
CCOC(=O)c1ccc(NC(=O)CC2SC(c3cc4ccccc4oc3=O)=NC2=O)cc1 (centres undefined),?,-11%
